In PubChem BioAssay AID1508600 (Functional Genomics Laboratory (NCATS/FGL), 2020):
Out of some 53,000 sequences screened, about 3,700 (7%) were called active.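 Rule for the calls: active = gene knockdowns whose robust z-score for IL-1 alpha signal is at least 2 or at most -2, so actives lie on both sides; inactive = the rest.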 Only a selection was taken, and actives are over-represented in it overall.

Test: Components of the Cytosolic LPS Sensing Pathway: Gene Identification via Genome-wide siRNA Screen;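 note: robust z of the log signal after scaling to non-targeting control siRNA wells of the plate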
Details: RAW264.7 macrophages, IL-1a HTRF, actives lie on both sides, screened at 100 nM (by protocol), cells primed 5 h with Pam3CSK4 first
Summary of the method: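 Knockdown: 100 nM siRNA, 48h, RAW264.7. Stimulation: Pam3CSK4 5 h, then LipidA via TransIT-TKO 24 h. Output: supernatant IL-1a HTRF, negative-control-normalized, log robust z-score; viability by CellTiter-Glo.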

z-score, inactive:
GGACAAUUCCAUGCUUCCCTT against Il24 -0.00641
GCGGAGUGUGAAACACUGATT against Ccdc32 0.842
GGUCAGUAUCAGAAUGAUCTT against Rft1 -0.831
GGUCCUUGUACAACCACCCTT against Acd 0.516
GGAUGUCUACUGGAAUGUUTT against Pigv -1.16
GGGCUUUGGACAUCUCCUATT against Serpina3c -1.98
GGAGGUCAUCAACGUGCUATT against Nucb1 -0.339
GGACAUAUAUAGCAAGGAGTT against Polrmt 1.07
GGUGGUUUUUUGUUGUUGUTT against Lhfpl4 0.277
GGUGAUUUAUUCAGUUCAATT against Lmbrd2 -1.13
GGAAAUCAGAAUUCCAAAATT against Cntn6 1.56
GGCCUCUUUUGGUAUUCCATT against Zfp42 0.946
CGUGCAGUGUGCUUCACAATT against Smarcad1 -1.89
GGCCCUUCCAGAAGAUACATT against Speer3 -1.1
GGAGCUCUGGCACUUUGUCTT against Gramd1b 0.37
GGCUGUGACUUUUGAUCUATT against Prelid3b 0.46
GGGCAGAGGCAUUUCUGUATT against Psg23 1.76
CCUGAUCAUGUUGAAGGAATT against Ktn1 0.256
GGAGUAUGAAUUUGUGACUTT against Arhgdig -0.526
GGCCAGUCAAGGUUGGAUUTT against Gpr152 -0.32
GGUUGGACAACAUAAUAAGTT against Riox2 1.17
GGCGAUAUUCUUAAUUAUCTT against Mfsd6 0.735
GGCUAAAGUGAGCUCUUCATT against Nob1 -0.947
CCCGGUUAGCCUUUGAUUGTT against Lamc3 0.576
GCAAGUUAACCAGACCCAATT against Mro 0.709
CGAUUAUCGGCCCAGCAAATT against Bmp1 1.01
GCUGCUUAAGUACAUCAGATT against Grm4 -0.401
GGAGUAUGAUAAUGAACCATT against Areg -0.0698
CGCUCUAGGAAAACAAUGUTT against Klb -0.614
GGUGAUCCAGCUUUCUUGGTT against Tiaf2 -0.351
GCUGAGAGUAUCCUUAUUCTT against Fhdc1 0.374
GGUACAAUACAUUCAAACATT against Serpinb6c -0.82
GCCGUGAUGCCUAAAAUGCTT against Olfr543 -0.306
CCCUAAUUCAUUAGCUAUATT against Dhdds 0.111
GCCAAAAGGAGGACAUACCTT against Mylk3 1.08
CCAAGCUUACACUAGUGUUTT against Cdk6 -0.429
GGAGGAGGCAGAAACAACATT against Tex46 1.87
UGUACUGAUACAUACUUCCTT against Olfr1249 -0.487
GGAACAACUUGAUACCUCUTT against Trim44 -0.89
GCACUGGACCAAAGAACGGTT against Cercam 1.14
GCAGAGAGUUUUUAUCUGCTT against Vmp1 0.0579
GCUUAAGGAUCCAUAAUGUTT against Musk 0.981
GCGCAGAGAUUACCUUAAGTT against Gtf3a -0.543
GGCCAUAUGUCAAGAAGUUTT against Svs4 -1.24
GGUAUUGCUUUCACAUUAUTT against Efr3a 0.434
GGAUCUUUUCAGGUUCUAATT against Olfr659 0.377
CCUUUAUGAAUGAACAGGGTT against Cnot7 -0.266
GGAGCCAGUCCAAAUUGCATT against Il13ra1 0.561
GGCAGUGAUGUUUCUCUCGTT against Tmem198b 0.152
GGAAAAGCAUCAAUUGAUGTT against Abca8b -1.02
GGAAAGCUUACAGUUGAAATT against 4933427D06Rik 0.992
GGAAACCUACCGUUACCUATT against Kcnj5 -0.181
GGCGAUAGUGUCUAAGAAATT against Cfap298 -0.0112
GCCCGGUAAAGGUAUCCAUTT against Trp53bp1 0.384

z-score, active:
GGCAGAAGCAGAUAUUAGATT against Rbmxl1 2.23
GAUAUGUGCACAAUUCUGCTT against Vmn1r201 -2.3
GCACCCUAGAGGUAAAAGATT against Taf12 -2.95
GCAUCGUCCUCCAAAGAUUTT against Sf3b1 -3.01
GGUACCAUGAAGGAUUUAUTT against Tspan2 3.24
CCAUAGCAGGGAAGAUUUUTT against Kcnd2 3.78
GCCACAUAAGGUUGUUCCCTT against Gamt 2.9
GGCUCAUCAGAUGUAAACATT against Efcab6 -2.13
GUUCUAUGGUAGACAUUAUTT against Gm5414 -2.35
GGCACUAAUGGAGAGACUGTT against Nr6a1 3.53
CCUCCUUUUUUCUCUGUCUTT against Ugt1a9 -2.79
GCCUCAUUAUGAGUUGGCATT against Olfr1419 -2.51
GGCAAAGUUGCCAGAUGAATT against Mettl23 2.42
GGCUUUGGAAUGAGAGCUUTT against Dynlrb1 -2.07
GGCUAUAGCAGCACAUUGGTT against Ylpm1 2.57
